An excerpt weighted towards active compounds, which were near 3.6% of everything screened.
DUSP3 inh – DUSP3 (human) phosphatase inhibition; P51452; recombinant VHR phosphatase, pNPP absorbance; inhibition, % at 13.3 µM; 0.52% of 290,000 active; AID 1654; in the data active = inhibition above about 50%
Target sequence (P51452 whole entry, looked up): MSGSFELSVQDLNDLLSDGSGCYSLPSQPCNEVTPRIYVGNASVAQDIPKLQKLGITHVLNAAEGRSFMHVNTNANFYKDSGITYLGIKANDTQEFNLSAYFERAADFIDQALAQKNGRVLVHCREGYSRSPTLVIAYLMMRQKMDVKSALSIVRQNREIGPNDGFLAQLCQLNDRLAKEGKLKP
Mtb hypoxia inh – inhibitors of hypoxia-regulated fluorescent reporter in Mycobacterium tuberculosis; M. tuberculosis hypoxia-regulated fluorescent reporter, fluorescence; fluorescence inhibition, % (concentration not given with the values); 0.1% of 300,000 active; AID 1159583; in the data active = fluorescence inhibition mostly above about 23%, no sharp cut-off; inactive = mostly below about 17%
Mtb bLac sens – beta-lactam sensitization of Mtb H37Rv. M. tuberculosis H37Rv growth with meropenem, percent inhibition. inhibition, % at 25 µM. 0.27% of 330,000 active. AID 434955; call rule not given here;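 also: growth measured after seven days incubation then overnight dye step; 0% = bacteria only wells and 100% = bacteria with antibiotic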
FBA Mtb inh – Mtb fructose-bisphosphate aldolase inhibition; 2.3% of 360,000 active; purified M. tuberculosis FBA, fluorescence read-out; inhibition, % at 1 µM; P9WQA3; in the data active = inhibition above about 27%;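 also: 0% = vehicle and 100% = reference inhibitor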
Target sequence (P9WQA3 whole entry, looked up): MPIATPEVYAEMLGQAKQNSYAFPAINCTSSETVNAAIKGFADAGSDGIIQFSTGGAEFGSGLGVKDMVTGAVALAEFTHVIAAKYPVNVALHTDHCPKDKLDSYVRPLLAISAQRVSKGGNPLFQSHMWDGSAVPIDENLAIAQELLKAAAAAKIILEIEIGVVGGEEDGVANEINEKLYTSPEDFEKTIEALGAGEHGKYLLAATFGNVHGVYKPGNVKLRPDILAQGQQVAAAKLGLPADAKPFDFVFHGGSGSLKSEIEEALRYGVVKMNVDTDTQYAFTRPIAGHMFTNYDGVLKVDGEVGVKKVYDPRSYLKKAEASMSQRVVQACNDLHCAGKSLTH
GDH-TPI counter – GDH-TPI coupled enzyme inhibition counter-screen; GDH-TPI coupled enzyme counterscreen, NADH absorbance; inhibition, % at 4.8 µM; 1.2% of 360,000 active; in the data active = inhibition above about 30%;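 also: 0% = DMSO wells and 100% = wells lacking the enzyme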
* hit, by the source's call; . = no result shown; + = active, no number.

SMILES	DUSP3 inh	Mtb hypoxia inh	Mtb bLac sens	FBA Mtb inh	GDH-TPI counter
COc1cc(C=NNC(=S)Nc2cccc(C(=O)O)c2)ccc1O	.	7	.	.	.
Nc1ccc(-c2nc3c(Cl)cc(N)cc3[nH]2)cc1	49	-4	29	197*	45*
O=C(NC1CCCCC1)N(Cc1cc2cc3c(cc2[nH]c1=O)OCCO3)C1CCCCC1	23	4	42	8	35*
O=C(Oc1cccc(OC(=O)c2ccco2)c1)c1ccco1	56*	12	24	0	-6
C[C@@]12C(=O)N(c3ccc(Cl)cc3)C(=O)N1C1c3ccccc3OCC1C2c1ccccc1 (stereo partly specified)	.	6	.	.	.
COc1cc(/C=C/c2cc(OC(C)=O)c3ccccc3n2)c(OC(C)=O)c([N+](=O)[O-])c1	-9	23	-5	-3	37*
COc1ccc(-n2c(=O)/c(=C\c3cccs3)s/c2=C(/C#N)C(=O)NCCN2CCOCC2)cc1	27	.	-1	-5	34*
Cc1sc2ncn(CC(=O)NCCN3CCOCC3)c(=O)c2c1S(=O)(=O)N1CCC(C)CC1	2	5	-2	0	3
Cc1ccc(C(=O)NCCN2C3=NCC(C(C)C)N3CC2Cc2ccc(O)cc2)cc1Br (stereo unspecified)	.	1	.	.	.
O=C(NN=Cc1cc(Br)cc(Cl)c1O)c1ccc2c(c1)OCO2	.	5	.	.	.
COc1cc(C=C(NC(=O)c2ccccc2Cl)C(=O)O)cc(OC)c1OC	.	8	.	.	.
C=CCNC(=O)/C(=C\C=C\c1ccccc1)NC(=O)c1ccccc1Cl	-2	12	-8	-3	31*
Cc1cccc(C=Cc2nc3ccccc3c(=O)n2Cc2ccccc2)c1	.	7	.	.	.
Cc1ccccc1C1NC(=O)c2ccccc2O1 (stereo unspecified)	72	-1	-5	5	14
CCC1(c2ccccc2)NC(=O)N(CC(=O)Nc2ccc3c(c2)OCO3)C1=O (stereo unspecified)	38	1	1	-2	-4
Oc1ccccc1N=Cc1sc2ccccc2c1Cl	4	37*	96	-2	3
CCOC(=O)NN=Cc1sccc1C	.	3	.	.	.
C=CCn1c(=N)c(C(=O)OCC)cc2c(=O)n3cc(C)ccc3nc21	2	.	.	.	.
O=C(Nc1ccc(C(=O)O)cc1)Nc1ccc([N+](=O)[O-])cc1	-18	7	8	1	22
Cc1ccc(SCc2c(C(=O)N/N=C/c3ccccc3)nnn2-c2nonc2N)cc1	-13	.	-1	5	2
NC(=O)c1ccc(NC(=O)C#Cc2ccccc2)cc1	8	7	3	1	9
Oc1ccccc1C=N[n+]1ccccc1	.	-16	.	.	.
CCc1nc2sc3ccccc3c(=O)c2c(=O)n1Cc1ccc(OC)cc1	31	4	94	-3	34*
CC(C)COc1ccc(C(=O)NN=Cc2ccoc2)cc1	.	6	.	.	.
Brc1cc2c(cc1/C=N/Nc1nc(N3CCCC3)nc(N3CCOCC3)n1)OCO2	20	.	6	-4	32*
SMILES	DUSP3 inh	Mtb hypoxia inh	Mtb bLac sens	FBA Mtb inh	GDH-TPI counter
CC1(C)OC(=O)C(=CNc2ccccc2F)C(=O)O1	-6	7	-5	0	12
CC(C)(C)c1ccc2c(c1)OC(C(=O)N/N=C\c1ccc(-c3cccc(C(=O)O)c3)o1)CO2 (stereo unspecified)	5	.	1	9	39*
CCOC(=O)c1c(-c2ccccc2)oc2ccc(OCC(=O)O)cc12	17	4	-12	161*	-1
c1ccc(C2=NN(c3ccccc3)C(c3ccco3)C2)cc1 (stereo unspecified)	-14	-9	-2	126*	8
CCOc1ccc(C(=O)Nc2nnc(NC(=S)Nc3ccccc3)s2)cc1	26	.	21	-2	40*
Nc1ccc(C(=O)C(=O)c2ccc(N)cc2)cc1	20	.	-1	1	38*
COc1ccc(CC(=O)c2ccc(O)cc2O)cc1	15	.	-3	2	43*
CC(CO)NC(=O)C1CC1C(NP(=O)(c1ccccc1)c1ccccc1)c1ccccc1 (stereo unspecified)	.	-2	.	.	.
Cc1ccc(NN=Cc2ccc(N3CCOCC3)cc2)cc1C	.	9	.	.	.
CCOC(=O)NN=C1CCc2ccccc21	.	13	.	.	.
Cc1cc(C=NNC(=O)c2nn(C)cc2Cl)c(C)n1-c1cccc(Br)c1	.	4	.	.	.
CCOc1ccc(N/N=C(/C#N)C(N)=O)cc1	16	.	3	-4	33*
COc1ccc(CNC(=O)C2CCN(S(=O)(=O)c3c(C)noc3/C=C/N(C)C)CC2)cc1	4	-6	88	9	45*
COc1cc(/C=N/NC(=O)c2cc(-c3c(C)nn(-c4ccccc4)c3C)n[nH]2)ccc1O	32	.	94	-1	33*
Nc1nc2c(C(=O)N3CCOCC3)nnn2c2ccccc12	27	13	-8	117*	11
O=S1(=O)N=C(N/N=C/C=C/c2ccccc2)c2ccccc21	13	.	1	2	40*
Cc1cc(=O)oc2c3c(cc(OCC(=O)NCC(=O)O)c12)OC(C)(C)CC3	-1	-5	-11	+	10
COc1ccccc1-n1c(N)c(C(=O)NCC2CCCO2)c2nc3ccccc3nc21 (stereo unspecified)	3	-4	2	113*	-2
CC(=O)Oc1ccc2cc(-c3nc4ccccc4n3C)c(=O)oc2c1	19	1	5	+	30
O=C(Cc1ccccc1)NN=Cc1cc2c(cc1Cl)OCO2	.	-2	.	.	.
Cc1cc(=O)oc2c3c(cc(OCC(=O)NCc4ccccc4)c12)OC(C)(C)CC3	12	.	-4	150*	27
O=C(OCC(=O)c1ccc(Cl)s1)c1cncc(Br)c1	.	29*	3	0	8
COc1ccc(C(=O)NCC(=O)N2CCC3(CC2)NCCc2[nH]cnc23)cc1	-15	-3	5	4	10
C#CCNC(=O)C1=CC(C2CC2)CC(OCCCCO)O1 (stereo unspecified)	.	2	.	.	.
Cc1ccnc(NS(=O)(=O)c2ccc(NC(=O)c3ccc([N+](=O)[O-])s3)cc2)n1	-5	.	5	0	17
SMILES	DUSP3 inh	Mtb hypoxia inh	Mtb bLac sens	FBA Mtb inh	GDH-TPI counter
O=[N+]([O-])c1ccc(N2CCN(C(=S)Nc3ccc(F)cc3)CC2)cc1	20	4	2	1	2
Cc1cccn2c(=O)c3cc(C(=O)NCCCN4CCOCC4)n(C)c3nc12	9	.	.	.	.
CCN(CC)c1ccc(Nc2cc3n(c(=O)n2)CCc2cc(OC)c(OC)cc2-3)cc1	17	0	3	1	38*
N#Cc1ccc(OCC(=O)N2CCN(S(=O)(=O)c3ccc(Cl)s3)CC2)cc1	.	27*	-3	1	-9
COC(=O)C1=CC(C(=O)OC)C2C3=C(C(=O)[C@@]2(C)NC(=O)c2ccccc2)C(C)C(C(=O)OC)=C(C(=O)OC)C3C1 (stereo partly specified)	.	4	.	.	.
CS(=O)(=O)Nc1ccc(C2=NN(S(C)(=O)=O)C(c3ccccc3)C2)cc1 (stereo unspecified)	8	4	3	132*	25
O=c1c2c3nc4ccccc4nc3n(CCN3CCOCC3)c2ncn1CCN1CCOCC1	.	-1	.	22	34*
CSc1ccc(/C=N/NC(=O)c2ccc(O)cc2)cc1	60*	.	3	8	55*
CC(=NCc1cccc(Cl)c1)c1nc(-c2ccco2)oc1O	39	-1	7	-3	34*
CC1CN(C(=O)c2cc3c(=O)n4ccccc4nc3s2)CC(C)O1 (stereo unspecified)	-15	5	-17	196*	34*

Compound activity from PubChem BioAssay.
